Measured values taken from the supplement of paper PMC8047044.
Values joined by “and” are separate entries in the source; they are usually repeats but may differ in a detail not shown here. Equal values may be shown once. Where a name gives a salt, the structure may show the parent alone. ± gives the standard deviation of the averaged measurements.

Tested on: Neuro-2a
Assay: neurite formation score, plate-normalized to DMSO control mean 5.04 (score (0-8 scale)); higher = more or longer neurites
Conditions: 0.1 µM
Procedure: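 Neuro-2a mouse neuroblastoma cells in PLL-coated 96-well plates were pre-treated for 1 h in DMEM(+) with each kinase inhibitor at 0.1 µM, then switched to serum-free DMEM(-) with inhibitor to induce neurite outgrowth and fixed about 2-3 h later. Three blinded observers scored neurite formation from 0 (no neurites) to 8 (long neurites on almost all cells).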

| Compound | neurite formation score |
| --- | --- |
| Cn1cc(C2=C(c3ccc(Cl)cc3Cl)C(=O)NC2=O)c2ccccc21 | 4.76 |
| CN1CCN(c2ccc(Nc3cc(-c4cccc(-n5ccc6cc(C7CC7)cc(F)c6c5=O)c4CO)cn(C)c3=O)nc2)CC1 | 4.58 |
| CN(C)c1ccc(-c2nc3ncc(Cl)c(N4CCN(CC(=O)Nc5nccs5)CC4)c3[nH]2)cc1 | 4.09 |
| Cc1cnc(Nc2ccc(OCCN3CCCC3)cc2)nc1Nc1cccc(S(=O)(=O)NC(C)(C)C)c1 | 3.58 |
| O=S(=O)(c1cccc2cnccc12)N1CCCNCC1 [Fasudil (HA-1077) HCl] | 5.21 |
| CCNc1nc(Nc2cc(F)c(C(=O)N3CCOCC3)cc2OC)ncc1C(F)(F)F | 3.75 |
| Cc1cc(Nc2cc(N3CCN(C)CC3)nc(Sc3ccc(NC(=O)C4CC4)cc3)n2)n[nH]1 [VX-680 (MK-0457,Tozasertib)] | 3.58 |
| O=C(Nc1ccccc1C(=O)NC1CCCCNC1=O)c1cc2ccccc2s1 (configuration not stated) | 3.75 |
| N#Cc1c(Oc2ccc(F)c(NC(=O)Cc3cccc(C(F)(F)F)c3)c2)ccc2nc(NC(=O)C3CC3)sc12 | 4.54 |
| Cc1ccc(NC(=O)c2ccc(CN3CCN(C)CC3)cc2)cc1Nc1nccc(-c2cccnc2)n1 [Imatinib (STI571)] | 1.42 |
| C=CC(=O)Nc1cc2c(Nc3ccc(F)c(Cl)c3)ncnc2cc1OCCCN1CCOCC1 [Canertinib (CI-1033)] | 4.71 |
| O=C1NC(=O)/C(=C/c2ccc3nccc(-c4ccncc4)c3c2)S1 | 5.42 |
| COc1cc(F)c(F)c(Nc2ccc(I)cc2F)c1NS(=O)(=O)C1(C[C@H](O)CO)CC1 [Refametinib] | 3.42 |
| COc1ccc(S(=O)(=O)N(C(C)=O)c2ccccc2/C=C/c2cc[n+]([O-])cc2)cc1 | 3.54 |
| CNC(=O)c1nn(C)c2c1C(C)(C)Cc1cnc(Nc3ccc(N4CCN(C)CC4)cc3)nc1-2 | 4.58 |
| CN(C)C1CCN(C(=O)c2ccc(NC(=O)Nc3ccc(-c4nc(N5CCOCC5)nc(N5CCOCC5)n4)cc3)cc2)CC1 | 3.09 |
| CC[C@H](Nc1ncnc2[nH]cnc12)c1nc2cccc(F)c2c(=O)n1-c1ccccc1 [CAL-101 (Idelalisib, GS-1101)] | 4.71 |
| Cc1c(Cn2c(C)nc3c(C(=O)O)cc(N4CCOCC4)cc32)cccc1C(F)(F)F | 4.08 |
| Brc1c(Br)c(Br)c2n[nH]nc2c1Br | 5.09 |

| Compound | neurite formation score |
| --- | --- |
| Cc1ccc(NC(=O)c2ccc(CN3CCN(C)CC3)cc2)cc1Nc1nccc(-c2cccnc2)n1 [Imatinib Mesylate (STI571)] | 4.71 |
| CCN(CC)CCNC(=O)c1c(C)[nH]c(/C=C2\C(=O)Nc3ccc(F)cc32)c1C [Sunitinib] | 5.58 |
| CC(=O)c1c(C)c2cnc(Nc3ccc(N4CCNCC4)cn3)nc2n(C2CCCC2)c1=O | 4.88 and 4.54 |
| Cc1nc(Nc2ncc(C(=O)Nc3c(C)cccc3Cl)s2)cc(N2CCN(CCO)CC2)n1 | 2.38 |
| CO[C@H]1C[C@@H]2CC[C@@H](C)[C@@](O)(O2)C(=O)C(=O)N2CCCC[C@H]2C(=O)O[C@H]([C@H](C)C[C@@H]2CC[C@@H](OCCO)[C@H](OC)C2)CC(=O)[C@H](C)/C=C(\C)[C@@H](O)[C@@H](OC)C(=O)[C@H](C)C[C@H](C)/C=C/C=C/C=C/1C [Everolimus (RAD001)] | 5.54 |
| COc1ccc(-c2cc3c(C)nc(N)nc3n([C@H]3CC[C@H](OCCO)CC3)c2=O)cn1 | 4.92 |
| Cc1cc(NC(=O)c2cccc(NC(=O)/C=C/CN(C)C)c2)ccc1Nc1nccc(-c2cccnc2)n1 | 4.58 |
| C#Cc1cccc(Nc2ncnc3cc4c(cc23)OCCOCCOCCO4)c1 [Icotinib] | 5.09 |
| O=C(Nc1nc2cccc(-c3ccc(CN4CCS(=O)(=O)CC4)cc3)n2n1)C1CC1 | 5 ± 0.35 |
| Nc1ccc(C(=O)Nc2cccc(-c3nc(N4CCOCC4)c4oc5ncccc5c4n3)c2)cn1 | 4.42 |
| C=CC(=O)Nc1ccc(CN2C(=O)N(c3cc(OC)cc(OC)c3)Cc3cnc(Nc4ccc(N5CCN(C)CC5)cc4)nc32)cc1 | 4.25 |
| Cc1ccc(-c2nn(C(C)(C)C)c3ncnc(N)c23)cc1 | 3.54 |
| COc1cc(Nc2ncc(F)c(Nc3ccc4c(n3)NC(=O)C(C)(C)O4)n2)cc(OC)c1OC | 4.58 |
| COc1cc2ncnc(Nc3ccc(F)c(Cl)c3)c2cc1NC(=O)/C=C/CN1CCCCC1 | 4.88 |
| CC(C)n1nc(-c2ccc3oc(N)nc3c2)c2c(N)ncnc21 | 5.25 |
| CN1CCN(c2ccc3nc(-c4c(N)c5c(F)cccc5[nH]c4=O)[nH]c3c2)CC1 [Dovitinib Dilactic acid] | 4.92 |
| O=C(O)c1ccc(-c2c[nH]c3ncc(-c4ccccc4)cc23)cc1C1CCCC1 | 3.92 |
| CNC(=O)c1cc(Oc2ccc(NC(=O)Nc3ccc(Cl)c(C(F)(F)F)c3)c(F)c2)ccn1 [Regorafenib] | 4.88 |
